Our source for the residual activity values is ChEMBL document CHEMBL2218924, “A broad activity screen in support of a chemogenomic map for kinase signalling research and drug discovery” (Biochem J, 2013).

Test [1] addresses Rho-associated protein kinase 2 (Homo sapiens) (UniProt O75116). The note with it: at 1 µM.
Test [2] has the same target. Particulars: at 10 µM.
Test [3] deals with Proto-oncogene tyrosine-protein kinase receptor Ret (Homo sapiens) (UniProt P07949). Particulars: at 1 µM.
Test [4] has the same target. The note with it: at 10 µM.
Test [5] addresses Macrophage-stimulating protein receptor (Homo sapiens) (UniProt Q04912). Particulars: at 1 µM.
Test [6] shares this target. Particulars: at 10 µM.
In test [7] the target is Proto-oncogene tyrosine-protein kinase ROS (Homo sapiens) (UniProt P08922). Particulars: at 1 µM.
Chain of Proto-oncogene tyrosine-protein kinase ROS (Homo sapiens) (P08922 whole entry): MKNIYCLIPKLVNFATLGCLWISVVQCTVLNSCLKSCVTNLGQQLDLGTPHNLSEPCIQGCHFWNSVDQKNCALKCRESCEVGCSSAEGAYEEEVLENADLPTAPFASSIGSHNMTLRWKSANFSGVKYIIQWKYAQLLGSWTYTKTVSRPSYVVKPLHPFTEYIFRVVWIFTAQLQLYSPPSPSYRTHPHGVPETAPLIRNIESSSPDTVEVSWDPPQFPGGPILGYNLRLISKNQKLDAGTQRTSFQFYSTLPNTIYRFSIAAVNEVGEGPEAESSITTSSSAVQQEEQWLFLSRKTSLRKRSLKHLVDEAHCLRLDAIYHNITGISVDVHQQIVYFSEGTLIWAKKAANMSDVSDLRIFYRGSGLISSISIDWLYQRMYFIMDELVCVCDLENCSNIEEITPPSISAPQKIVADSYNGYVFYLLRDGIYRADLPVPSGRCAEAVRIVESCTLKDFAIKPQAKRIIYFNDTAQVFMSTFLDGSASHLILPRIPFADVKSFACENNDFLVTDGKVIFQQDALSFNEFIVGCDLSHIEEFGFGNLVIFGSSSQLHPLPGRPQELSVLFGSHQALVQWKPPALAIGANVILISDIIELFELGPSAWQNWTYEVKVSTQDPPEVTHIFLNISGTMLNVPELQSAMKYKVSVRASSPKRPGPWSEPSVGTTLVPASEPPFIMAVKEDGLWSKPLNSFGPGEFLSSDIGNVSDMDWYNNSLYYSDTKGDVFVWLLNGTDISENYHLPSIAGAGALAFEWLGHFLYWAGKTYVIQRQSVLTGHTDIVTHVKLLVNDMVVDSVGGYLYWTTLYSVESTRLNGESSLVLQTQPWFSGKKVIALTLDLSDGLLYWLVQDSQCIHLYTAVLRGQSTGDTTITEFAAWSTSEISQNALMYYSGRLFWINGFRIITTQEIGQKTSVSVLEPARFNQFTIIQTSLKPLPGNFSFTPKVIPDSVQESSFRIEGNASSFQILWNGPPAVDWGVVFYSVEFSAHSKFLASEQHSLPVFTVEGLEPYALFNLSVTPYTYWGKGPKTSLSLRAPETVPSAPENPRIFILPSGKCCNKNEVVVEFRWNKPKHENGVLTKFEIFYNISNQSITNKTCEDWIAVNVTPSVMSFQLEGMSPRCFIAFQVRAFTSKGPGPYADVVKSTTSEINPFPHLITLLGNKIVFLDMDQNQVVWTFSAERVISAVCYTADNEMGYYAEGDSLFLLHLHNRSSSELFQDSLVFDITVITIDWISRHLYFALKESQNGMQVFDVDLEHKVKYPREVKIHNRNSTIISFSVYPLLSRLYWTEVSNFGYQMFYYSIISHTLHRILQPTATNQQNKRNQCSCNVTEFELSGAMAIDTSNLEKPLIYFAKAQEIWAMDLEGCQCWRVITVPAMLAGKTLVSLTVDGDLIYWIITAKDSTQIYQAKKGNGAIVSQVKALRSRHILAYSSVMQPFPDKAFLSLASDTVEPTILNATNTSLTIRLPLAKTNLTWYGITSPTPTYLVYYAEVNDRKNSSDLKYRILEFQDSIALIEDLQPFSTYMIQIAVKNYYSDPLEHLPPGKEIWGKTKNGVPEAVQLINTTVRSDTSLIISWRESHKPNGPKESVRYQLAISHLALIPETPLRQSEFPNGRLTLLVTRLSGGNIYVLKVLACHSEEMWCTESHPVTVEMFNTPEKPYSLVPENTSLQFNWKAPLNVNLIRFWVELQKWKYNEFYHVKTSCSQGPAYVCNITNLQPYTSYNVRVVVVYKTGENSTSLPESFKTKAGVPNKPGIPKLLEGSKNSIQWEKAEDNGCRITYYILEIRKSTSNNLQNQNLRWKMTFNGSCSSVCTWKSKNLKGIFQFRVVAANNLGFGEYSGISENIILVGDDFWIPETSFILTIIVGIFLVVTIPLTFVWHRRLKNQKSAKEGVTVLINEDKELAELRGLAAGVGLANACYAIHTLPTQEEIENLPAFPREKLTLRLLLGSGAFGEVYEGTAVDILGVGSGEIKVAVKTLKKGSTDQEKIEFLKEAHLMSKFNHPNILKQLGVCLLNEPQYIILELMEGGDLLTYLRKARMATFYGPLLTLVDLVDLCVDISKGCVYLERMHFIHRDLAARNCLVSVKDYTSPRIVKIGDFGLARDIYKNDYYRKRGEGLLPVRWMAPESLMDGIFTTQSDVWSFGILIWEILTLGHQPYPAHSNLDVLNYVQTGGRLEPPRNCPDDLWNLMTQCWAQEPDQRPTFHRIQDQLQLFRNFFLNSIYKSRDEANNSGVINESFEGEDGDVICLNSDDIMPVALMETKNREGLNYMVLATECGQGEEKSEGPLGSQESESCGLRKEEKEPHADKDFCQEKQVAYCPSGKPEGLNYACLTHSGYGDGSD
For test [8] the target is unchanged. Particulars: at 10 µM.
Test [9] addresses T1, Tyrosine-protein kinase receptor TYRO3 (Homo sapiens) (UniProt Q06418).
T1 sequence (whole entry): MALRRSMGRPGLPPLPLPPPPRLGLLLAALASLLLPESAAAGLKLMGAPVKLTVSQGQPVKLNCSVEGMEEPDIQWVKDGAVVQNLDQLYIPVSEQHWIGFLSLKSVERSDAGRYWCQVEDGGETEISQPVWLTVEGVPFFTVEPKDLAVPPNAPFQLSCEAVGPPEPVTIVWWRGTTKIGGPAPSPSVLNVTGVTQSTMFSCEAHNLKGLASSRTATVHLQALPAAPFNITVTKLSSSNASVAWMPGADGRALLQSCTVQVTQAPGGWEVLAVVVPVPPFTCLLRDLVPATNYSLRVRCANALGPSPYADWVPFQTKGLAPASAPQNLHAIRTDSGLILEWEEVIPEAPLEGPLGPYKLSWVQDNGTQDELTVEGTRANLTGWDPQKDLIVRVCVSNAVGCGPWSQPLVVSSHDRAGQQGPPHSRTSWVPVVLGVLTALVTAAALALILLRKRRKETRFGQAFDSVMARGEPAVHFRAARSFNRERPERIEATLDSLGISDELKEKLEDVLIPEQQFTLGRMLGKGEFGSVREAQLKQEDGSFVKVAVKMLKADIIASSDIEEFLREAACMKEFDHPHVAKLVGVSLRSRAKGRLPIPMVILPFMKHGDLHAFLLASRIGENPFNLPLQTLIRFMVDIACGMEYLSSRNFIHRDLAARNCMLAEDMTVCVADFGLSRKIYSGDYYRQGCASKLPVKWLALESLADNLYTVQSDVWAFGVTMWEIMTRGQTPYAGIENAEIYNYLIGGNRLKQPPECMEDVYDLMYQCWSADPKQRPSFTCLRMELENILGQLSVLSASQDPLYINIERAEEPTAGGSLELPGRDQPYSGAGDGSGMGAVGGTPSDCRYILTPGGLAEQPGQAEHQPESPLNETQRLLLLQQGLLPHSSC
Particulars: at 1 µM.

The target of test [10] is T1, Tyrosine-protein kinase receptor TYRO3 (Homo sapiens). Particulars: at 10 µM.

Chain of Proto-oncogene tyrosine-protein kinase receptor Ret (Homo sapiens) (P07949 whole entry): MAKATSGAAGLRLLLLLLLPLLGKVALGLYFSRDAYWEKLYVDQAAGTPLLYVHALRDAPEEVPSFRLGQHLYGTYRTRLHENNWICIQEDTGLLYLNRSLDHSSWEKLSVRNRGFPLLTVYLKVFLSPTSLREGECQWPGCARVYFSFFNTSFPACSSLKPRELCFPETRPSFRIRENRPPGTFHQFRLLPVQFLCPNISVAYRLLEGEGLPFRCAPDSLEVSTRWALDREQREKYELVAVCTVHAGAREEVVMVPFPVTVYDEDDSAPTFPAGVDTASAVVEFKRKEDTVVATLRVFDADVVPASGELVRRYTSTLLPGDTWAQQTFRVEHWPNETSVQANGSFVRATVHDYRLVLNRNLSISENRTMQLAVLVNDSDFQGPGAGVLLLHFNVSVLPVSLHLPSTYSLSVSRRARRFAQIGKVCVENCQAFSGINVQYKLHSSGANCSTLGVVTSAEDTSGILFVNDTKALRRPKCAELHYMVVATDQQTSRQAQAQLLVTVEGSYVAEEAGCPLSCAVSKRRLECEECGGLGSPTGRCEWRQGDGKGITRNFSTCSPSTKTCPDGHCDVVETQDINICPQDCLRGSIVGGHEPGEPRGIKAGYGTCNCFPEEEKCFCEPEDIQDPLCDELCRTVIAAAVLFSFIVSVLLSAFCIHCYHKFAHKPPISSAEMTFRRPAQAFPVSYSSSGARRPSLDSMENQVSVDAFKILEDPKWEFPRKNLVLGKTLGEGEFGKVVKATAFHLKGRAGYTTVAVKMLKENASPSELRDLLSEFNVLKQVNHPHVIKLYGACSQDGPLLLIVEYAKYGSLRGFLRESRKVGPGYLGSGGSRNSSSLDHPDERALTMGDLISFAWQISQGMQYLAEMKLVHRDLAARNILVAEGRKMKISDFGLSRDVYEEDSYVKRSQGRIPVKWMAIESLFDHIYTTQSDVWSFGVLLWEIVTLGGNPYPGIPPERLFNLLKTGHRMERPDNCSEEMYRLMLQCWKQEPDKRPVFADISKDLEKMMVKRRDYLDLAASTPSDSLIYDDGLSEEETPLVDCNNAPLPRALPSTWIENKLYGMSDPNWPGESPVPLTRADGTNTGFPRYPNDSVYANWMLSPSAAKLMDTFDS
Chain of Rho-associated protein kinase 2 (Homo sapiens) (O75116 whole entry, looked up): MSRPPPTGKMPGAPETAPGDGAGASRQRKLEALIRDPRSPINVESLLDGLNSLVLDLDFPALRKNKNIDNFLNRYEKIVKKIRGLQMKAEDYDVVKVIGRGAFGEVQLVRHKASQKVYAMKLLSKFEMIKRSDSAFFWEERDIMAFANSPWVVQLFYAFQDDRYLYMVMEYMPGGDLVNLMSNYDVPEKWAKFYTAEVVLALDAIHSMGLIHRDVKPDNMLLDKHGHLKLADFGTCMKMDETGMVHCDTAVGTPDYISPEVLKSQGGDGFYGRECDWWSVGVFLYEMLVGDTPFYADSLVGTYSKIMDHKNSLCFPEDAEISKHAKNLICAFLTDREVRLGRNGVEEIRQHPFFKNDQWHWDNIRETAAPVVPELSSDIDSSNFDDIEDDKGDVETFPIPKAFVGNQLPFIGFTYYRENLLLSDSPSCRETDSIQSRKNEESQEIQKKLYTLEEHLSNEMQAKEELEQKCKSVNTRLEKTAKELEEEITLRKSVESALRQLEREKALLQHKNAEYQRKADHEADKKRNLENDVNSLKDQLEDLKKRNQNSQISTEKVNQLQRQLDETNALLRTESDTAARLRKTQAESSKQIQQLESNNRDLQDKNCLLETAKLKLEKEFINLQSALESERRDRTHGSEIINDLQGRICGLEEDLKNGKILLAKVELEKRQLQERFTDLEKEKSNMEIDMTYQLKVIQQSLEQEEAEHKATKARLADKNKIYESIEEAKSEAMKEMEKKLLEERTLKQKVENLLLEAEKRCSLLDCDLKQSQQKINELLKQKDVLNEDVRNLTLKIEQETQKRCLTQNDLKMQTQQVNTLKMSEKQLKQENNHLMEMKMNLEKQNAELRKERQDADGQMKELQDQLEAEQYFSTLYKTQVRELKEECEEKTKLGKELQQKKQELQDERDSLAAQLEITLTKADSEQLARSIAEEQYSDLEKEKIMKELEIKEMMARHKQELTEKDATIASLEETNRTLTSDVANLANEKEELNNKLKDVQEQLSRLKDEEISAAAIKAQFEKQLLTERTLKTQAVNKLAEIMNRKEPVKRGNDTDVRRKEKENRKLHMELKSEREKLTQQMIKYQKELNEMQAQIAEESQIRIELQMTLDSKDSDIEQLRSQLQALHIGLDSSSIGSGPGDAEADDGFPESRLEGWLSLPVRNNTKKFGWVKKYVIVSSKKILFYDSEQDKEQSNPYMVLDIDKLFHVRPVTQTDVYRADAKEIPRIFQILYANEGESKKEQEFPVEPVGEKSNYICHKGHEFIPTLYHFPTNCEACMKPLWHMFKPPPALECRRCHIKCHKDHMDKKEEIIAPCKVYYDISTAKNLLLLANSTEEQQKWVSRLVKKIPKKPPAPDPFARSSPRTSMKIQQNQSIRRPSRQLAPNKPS

`COc1cccc(-c2cc(=O)c3ccccc3o2)c1N`: the residual activity in test [1] is 97%; in [2], 96%; in test [3], 114%; in test [4], 83%; in test [5], 93%; in test [6] it was 97%. Also, the residual activity amounted to 106% in [7], 97% in test [8], 78% in test [9] and 122% in [10].

`O=c1cc(-c2cccc3c2Sc2ccccc2S3)oc(N2CCOCC2)c1`: the residual activity amounted to 102% in test [1]; 101% in test [2]; 102% in test [3]; 83% in test [4]; 90% in [5]; 104% in test [6]. Also, the residual activity in [7] is 109%; in [8] it was 96%; in test [9], 93%; in test [10], 103%.

For `O=Nc1c(-c2c(O)[nH]c3ccccc23)[nH]c2ccccc12`, the residual activity in test [1] came to 85%; in test [2] it was 82%; in [3], 1%; in test [4] it was 0%; in [5], 86%; in test [6] it was 71%. Besides, the residual activity in test [7] is 105%; in test [8] it was 88%; in test [9], 62%; in test [10] it was 15%.

As for `O=C(O)c1ccc2c3c1cccc3c(=O)n1c3ccccc3nc21`, the residual activity amounted to 119% in test [1]; 107% in [2]; 97% in [3]; 61% in [4]; 106% in [5]; 109% in [6]. Also, the residual activity turned out to be 109% in test [7], 101% in [8], 98% in [9] and 88% in test [10].

On to `CN(C)c1ccc(/C=C2\C(=O)Nc3ccccc32)cc1`, for which the residual activity in test [1] came out at 112%; in [2], 38%; in test [3], 66%; in test [4], 32%; in [5], 91%; in test [6] it was 92%. The residual activity in [7] was determined as 106%; in test [8], 103%; in test [9] it was 100%; in [10], 99%.

In the case of `Nc1cccc(-c2cc3c(Oc4cccc(O)c4)ncnc3[nH]2)c1`, the residual activity in test [1] is 93%; in test [2], 87%; in test [3] it was 2%; in [4] it was 0%; in test [5] it was 83%; in [6] it was 40%. For the same compound, the residual activity in test [7] came out at 98%; in test [8], 60%; in test [9], 6%; in test [10], 0%.

Consider `Cc1nc2cc3nc(-c4cccs4)cnc3cc2n1C`, for which the residual activity in test [1] came out at 113%; in test [2], 93%; in [3] it was 65%; in test [4], 35%; in test [5], 106%; in test [6], 97%. The residual activity in [7] was 109%; in test [8], 112%; in [9], 98%; in [10] it was 79%.

With `Oc1c2ccccc2c2c3c(cccc13)N=N2`, the residual activity was found to be 74% in test [1]; 39% in [2]; 43% in test [3]; 11% in [4]; 78% in [5]; 51% in test [6]. Besides, the residual activity worked out at 93% in test [7], 85% in test [8], 97% in [9] and 81% in test [10].

`O=C(Nc1cccc(Nc2cc(Nc3cccc(C(F)(F)F)c3)ncn2)c1)C1CC1`: the residual activity in [1] is 94%; in test [2] it was 80%; in test [3], 89%; in test [4] it was 95%; in test [5], 96%; in test [6] it was 53%. Moreover, the residual activity was 92% in test [7], 88% in test [8], 88% in test [9] and 30% in [10].

For `O=C1NC(=O)c2c1c1c3ccccc3[nH]c1c1[nH]c3cc(Br)ccc3c21`, the residual activity in test [1] was 93%; in test [2] it was 89%; in [3], 91%; in test [4], 77%; in [5], 79%; in test [6], 83%. Moreover, the residual activity in test [7] came to 102%; in test [8] it was 96%; in test [9], 110%; in test [10] it was 98%.

In the case of `COc1ccc(C(=O)Nc2sc3c(c2C(N)=O)CCCC3)cc1OC`, the residual activity in test [1] was 96%; in [2], 80%; in test [3] it was 93%; in [4] it was 113%; in test [5], 99%; in test [6], 73%. Further, the residual activity turned out to be 96% in test [7], 97% in [8], 86% in test [9] and 96% in [10].

Regarding `Cc1cc2ncc(-c3ccccc3)nc2cc1C`, the residual activity in test [1] was 100%; in [2], 94%; in [3], 96%; in test [4] it was 104%; in test [5] it was 92%; in test [6], 79%. Also, the results for the residual activity in test [7] and in test [8] were 101% and 100%, respectively.

As for `Nc1ccc2ncnc(NCCc3ccc(Oc4ccccc4)cc3)c2c1`, the residual activity in test [1] amounted to 110%; in test [2] it was 94%; in test [3] it was 76%; in test [4], 55%; in [5] it was 82%; in test [6], 70%. The residual activity in [7] was found to be 107%; in test [8], 100%; in test [9], 113%; in test [10] it was 100%.

Take `CC(C)n1cnc2c(NCc3ccccc3)nc(NCCCO)nc21`: the residual activity in test [1] worked out at 94%; in test [2] it was 90%; in test [3], 96%; in test [4] it was 92%; in test [5], 88%; in test [6], 92%. The residual activity was 96% in test [7], 93% in test [8], 105% in test [9] and 101% in test [10].

In the case of `CC(=O)c1ccc(N2CCOCC2)cc1O`, the residual activity turned out to be 92% in [1]; 87% in [2]; 99% in test [3]; 109% in [4]; 91% in test [5]; 77% in test [6]. Also, the residual activity came out at 94% in test [7], 98% in test [8], 86% in test [9] and 106% in test [10].

Regarding `CCN(CC)CCCCN1c2ccccc2Oc2ccc(Cl)cc21`, the residual activity in [1] was found to be 110%; in [2] it was 91%; in [3] it was 108%; in test [4] it was 117%; in test [5] it was 105%; in test [6], 91%. Besides, the residual activity in test [7] is 100%; in test [8] it was 101%; in test [9], 108%; in [10], 108%.

As to `c1ccc2c(-c3ccncc3)c[nH]c2c1`, the residual activity was 37% in test [1]; 6% in test [2]; 103% in [3]; 101% in test [4]; 96% in [5]; 65% in [6]. For the same compound, the residual activity turned out to be 88% in test [7], 92% in [8], 91% in test [9] and 97% in [10].

Consider `CC(C)n1cnc2/c(=N/c3cccc(Cl)c3)nc(NCCO)[nH]c21`, for which the residual activity in test [1] is 83%; in [2], 66%; in test [3], 93%; in test [4], 40%; in [5], 74%; in test [6], 70%. In addition, the residual activity in test [7] came out at 77%; in test [8], 63%; in [9], 118%; in test [10], 51%.
